# Laboratory results published in PubChem BioAssay AID2401 (Southern Research Specialized Biocontainment Screening …, 2010).
# Among all 2,200 compounds or so, about 530 (24%) were called active. Not all results are given here. Results with a measured potency or affinity are listed apart. A number with no mark means an inactive call.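 The calls were made as follows: active = inhibition above a set limit at one or more concentrations of the dose series; inactive = inhibition under that limit at every dose.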
# Test: S. Typhimurium nonspecific reporter signal inhibition – Salmonella Typhimurium, GFP fluorescence, counter-screen for PhoP regulon inhibitor project, dose response (AID 2401);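 also: S. typhimurium with Mg-insensitive nmpC-GFP reporter grown at 10 µM Mg2+; drop in reporter fluorescence reflects general culture growth inhibition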
# Settings: 4 h; series mostly up to 150 µM; inhibition: at the top concentration
row,SMILES,inhibition
1,CN1C(=S)N(c2ccccc2)C(=O)/C1=C/c1ccco1,-8.7%
2,CCn1c(SCc2ccc(F)cc2)nc2ccccc2c1=O,-22.1%
3,COC(=O)c1ccc(CSc2nnnn2-c2ccccc2)o1,4.19%
4,CCOc1ccc(Nc2nc(NCCN3CCOCC3)nc(OC)n2)cc1,-17.3%
5,Cc1cccc(Nc2nc(N)nc(CN3CCN(c4ccccc4)CC3)n2)c1,-9.51%
6,CCOC(=O)c1cnc2ccccc2c1Nc1ccc2c(c1)OCCO2,-19.4%
7,CCc1ccc(Nc2nc(N)nc(CSc3nc4ccccc4s3)n2)cc1,-23.1%
8,CCOc1ccc(CNc2ccc(N3CCCC3)cc2)cc1,21.9%
9,Nc1ccc(Nc2ccccc2)c(Cl)c1,-8.73%
10,C=CCN=C(NC#N)SCc1ccccc1Cl,0.33%
11,Cc1ccc(NC(=O)C2CC(=O)NC(N3CCCCC3)=N2)cc1Cl (configuration not stated),10.1%
12,COC(=O)N1CCN(c2ccc(Cl)c(Cl)c2)CC1,-11.4%
13,O=C(COc1ncnc2sccc12)N1CCN(S(=O)(=O)c2ccc(Cl)cc2)CC1,12.2%
14,CC1CCN(C(c2cc3cc4c(cc3[nH]c2=O)OCO4)c2nnnn2CC2CCCO2)CC1 (configuration not stated),-19.9%
15,CCOC(=O)C[n+]1c(C)sc2ccc(OC)cc21,-45.4%
16,COc1ccc(C)cc1Nc1nc(-c2c(C)[nH]c3ccccc23)cs1,30.2%
17,CCOC(=O)c1c(N)ssc1=S,-9.18%
18,O=c1[nH]c(NCc2ccco2)nnc1Cc1ccccc1Cl,-24.5%
19,N/C(=N\OC(=O)c1ccc(F)cc1)c1nonc1N,-17.4%
20,O=C(c1ccccc1)N1CCN(c2ccc([N+](=O)[O-])c(NCc3ccco3)c2)CC1,-6.39%
21,O=C(NC(=Nc1ccccc1)N1CCOCC1)Nc1ccccc1,-21.2%
22,COc1ccc(C(=O)On2c(-c3ccc(Br)cc3)nc3ccccc3c2=O)cc1,17.4%
23,Cc1cc(-c2csc(N)n2)c(C)n1-c1ccccc1,30%
24,N#CC1=C(N)N=C(SCc2cccc3ccccc23)C(C(N)=O)C12CCCCC2 (configuration not stated),2.06%

row,SMILES,inhibition
1,CCCCC1CCC(C(=O)Nc2ccccc2)CC1 (configuration not stated),-1.73%
2,Cc1ccc(CCNC(=O)C2CCCN(S(=O)(=O)c3c(C)noc3C)C2)cc1 (configuration not stated),-15.8%
3,c1ccc2c(c1)ncn2CCCCOc1ccc2c(c1)CCC2,11.7%
4,O=C(c1ccc(CSc2nc3ccncc3[nH]2)cc1)N1CCN(c2cccc(Cl)c2)CC1,-35.7%
5,CC(=O)N1N=C(c2ccco2)CC1c1ccc(Br)cc1 (configuration not stated),26.9%
6,OCCCNc1nc(-c2ccc(Cl)cc2)nnc1-c1ccc(Br)cc1,8.64%
7,CC(C)[C@@H]1CC[C@@H](C)C[C@H]1OC(=O)C[n+]1cc(-c2ccc(Cl)cc2)n2c1CCCCC2,22.9%
8,COc1ccc(-n2c(CNc3ccc(C)cc3)nnc2SCc2ccccc2)cc1,-8.88%
9,Cn1cc(-c2nnnn2-c2cccc(C(F)(F)F)c2)c(C(F)(F)F)n1,-2.59%
10,CCn1c(CNC(=O)c2cccc(C)c2)nc2ccccc21,11.2%
11,COc1ccccc1-c1c(C#N)c(N)nc2c1CCc1ccccc1-2,11.5%
12,O=c1cc(Cc2ccccc2)[nH]c(=S)[nH]1,33.4%
13,CCOC(=O)Cc1ccc(NS(=O)(=O)c2ccc(SC)cc2)cc1,-6.6%
14,NC1=NC(=Nc2cccc(Cl)c2)c2ccccc21,-26%
15,C#CCOc1ccc(/C=C2\SC(=S)N(Cc3cccnc3)C2=O)cc1,-13.1%
16,COCCNC(=O)c1ccc(C(=O)NCCOC)s1,10.3%
17,CC(Nc1ccc(Br)cn1)c1cc(Cl)ccc1O (configuration not stated),19.7%
18,COc1ccc(/C=N/NC(=O)c2ccc3c(c2)OCCO3)cc1[N+](=O)[O-],21.9%
19,COc1cc([N+](=O)[O-])cc(/C=N/NC(=O)c2cccnc2)c1O,-0.27%
20,O=C(Nc1cc(C(F)(F)F)ccc1N1CCOCC1)c1ccc(Br)o1,-24.2%
21,Cc1nc(N2CCN(Cc3ccc4c(c3)OCO4)CC2)nc2c1C(=O)CC(c1ccco1)C2 (configuration not stated),5.75%
22,CC1CCN(S(=O)(=O)c2cccc(C(=O)N(C)C3CCS(=O)(=O)C3)c2)CC1 (configuration not stated),-5.63%
23,CN1c2ccccc2C(O)=C(C(=O)Nc2ccccc2)S1(=O)=O,-32.2%
24,O=C(N/N=C/c1ccc(F)cc1)c1cc(-c2ccco2)nc2ccccc12,7.96%

row,SMILES,inhibition
1,COC(=O)C1=C(C)N(C)C(=O)/C1=C\c1ccco1,-21.4%
2,O=C(COc1ccccc1)NC(=S)Nc1ccc2c3c(cccc13)CC2,-2.5%
3,Cc1ccc(C(=O)CSc2ncnc3sc4c(c23)CCCC4)cc1,-20.6%
4,COc1ccc(N2CCN(C(=O)CN(c3cccc(Br)c3)S(C)(=O)=O)CC2)cc1,-21.7%
5,O=C(/C=C/c1ccco1)Oc1cc(Br)cc(/C=N/NC(=O)c2ccccc2O)c1,17.5%
6,CCN1CCN(C(=O)c2ccc3c(=O)n(Cc4ccccc4OC)c(=S)[nH]c3c2)CC1,-4.23%
7,Cc1cc(C)nc(Nc2ccc(N3CCCC3)cc2)n1,32.9%
8,O=C(NCCc1ccccc1)c1ccc2nc(-c3ccco3)c(-c3ccco3)nc2c1,-46.4%
9,Clc1ccc(OCCn2ccnc2)c(Br)c1,18.4%
10,O=C(NC1CCN(C(=O)N2c3ccccc3Sc3ccccc32)CC1)c1ccco1,8.29%
11,CCn1c2ccccc2c2cc(C3N=C(N)Nc4nc5ccccc5n43)ccc21 (configuration not stated),-8.32%
12,O=C(CN1CCN(c2ccccn2)CC1)Nc1ccc(Oc2ccccc2)cc1,-14.2%
13,COc1ccc(OC)c(C2=Nn3c(nnc3-c3cc(OC)c(OC)c(OC)c3)SC2)c1,-10.9%
14,O=C1CCCc2nc(N3CCN(Cc4ccccc4)CC3)ncc21,13.7%
15,COc1ccc(Nc2sc(C(=O)Nc3cccc(Cl)c3)c(N)c2C(=O)Nc2ccccc2OC)cc1,5.71%
16,O=S(=O)(c1ccc(F)c2ccccc12)N1CCCCC1,-2.06%
17,Cn1ccnc1SCC(=O)Nc1sccc1C#N,-22%
18,Cn1cc(C(CC(=O)O)C(=O)O)c2ccccc21 (configuration not stated),-32.7%
19,c1ccc2c(N3CCCCCC3)nc(-c3ccncc3)nc2c1,9.59%
20,CCOC(=O)c1cnc2ccc(OCC)cc2c1N1CCN(c2ccccc2)CC1,-17.9%
21,Cc1ccc(NC(=O)CCCSc2nc3ccccc3[nH]2)cc1,13.2%
22,CCN(CCO)Cc1csc2ccccc12,12%
23,CC(C)CCNC(=O)C12CN(Cc3ccccc3)CC1C(c1cccc([N+](=O)[O-])c1)=NO2 (configuration not stated),-30.9%
24,CCCn1c(NCc2c[nH]c3ccccc23)nc2ccccc21,-21.9%
